The list is not random: actives were taken first. Their share in the collection is about 1.3%.
S1P2 blocker: human S1P2 receptor antagonists, primary screen, cell-based. Sphingosine 1-phosphate receptor 2 (Homo sapiens), O95136. cell-based S1P2 antagonist assay, inhibition at 5 uM. inhibition, % at 5 µM. 0.21% of 97,000 active. AID 736, 2007; in the data active = inhibition above about 45%;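 note: CRE beta-lactamase reporter cells expressing human S1P2 stimulated with S1P; 0% = agonist at EC80 alone and 100% = agonist plus reference antagonist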
Target sequence (O95136 whole entry, looked up): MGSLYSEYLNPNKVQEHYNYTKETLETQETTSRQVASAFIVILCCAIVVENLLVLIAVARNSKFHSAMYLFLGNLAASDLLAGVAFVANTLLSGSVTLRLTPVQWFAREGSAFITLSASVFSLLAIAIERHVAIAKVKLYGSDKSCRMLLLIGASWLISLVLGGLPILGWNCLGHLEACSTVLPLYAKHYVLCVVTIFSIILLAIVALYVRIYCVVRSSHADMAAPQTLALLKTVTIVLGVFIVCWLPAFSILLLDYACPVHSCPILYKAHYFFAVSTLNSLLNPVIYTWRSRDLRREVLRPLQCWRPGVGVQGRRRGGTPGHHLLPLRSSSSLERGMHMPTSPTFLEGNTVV
Phagocytosis inh: inhibitors of macrophage phagocytosis, primary screen, imaging, J774A.1 cells, IgG beads | inhibition, % at 5 µM | AID 1029, 2008 | J774A.1 macrophage IgG-bead phagocytosis | 0.07% of 110,000 active;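 active = inhibition above the mean of the plate negative controls plus 5 SD, cut at about 13% in these data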;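 note: phagocytic index as fraction of beads internalized from green versus red external bead signal; plate controls were DMSO negative control for no effect and cytochalasin-D positive control for full effect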
S1P2 ag: S1P2 receptor agonists, primary screen, cell-based; Sphingosine 1-phosphate receptor 2 (Homo sapiens), O95136; S1P2-expressing cell line, agonist reporter read-out; activation, % at 4.5 µM; 0.46% of 97,000 active; AID 729, 2007; in the data active = activation above about 16%;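 note: 0% = vehicle low control and 100% = maximal reference agonist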
GALR2 antag: GALR2 antagonists in receptor-expressing cells, primary screen; antagonist mode; inhibition, % at 4 µM; 0.39% of 140,000 active; in the data active = inhibition above about 27%;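 note: cells stimulated with galanin 1-16 at roughly its EC80; 0% = agonist challenge control and 100% = basal control without agonist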
GALR2 ag: GALR2 receptor agonists, primary screen, cell-based; Galanin receptor type 2 (Homo sapiens), O43603; GALR2-expressing cells, agonist activation read-out; activation, % (no concentration beside the values); 0.48% of 140,000 active; in the data active = activation above about 5%, passing the limit was not always enough;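 note: 0% = vehicle buffer wells and 100% = reference agonist at full effect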
Numbers without * were called inactive; nt = no result given; [ ] = another dose, or the depositor's remark.

SMILES	S1P2 blocker	Phagocytosis inh	S1P2 ag	GALR2 antag	GALR2 ag
Cc1cc(-n2c(C)cc(C(=O)CSc3ncnc4ccccc34)c2C)no1	60*	1	-5	21	-2
Cc1cc(C)n2cc(CSc3nnnn3-c3ccc(Cl)cc3)nc2n1	-5	1	106*	6	-1
Cc1nc(SCC(=O)Nc2ccc3c(c2)OCCO3)c2oc3ccccc3c2n1	-30	nt	19*	-12	0
CCCn1c(C(=O)OC)cc2c1ccn2-c1ccc(F)cc1	7	nt	-1	-17	5.6*
CCOC(=O)c1ccc(NC(=O)Cn2nnc(-c3ccccc3)n2)cc1	-14	-1	-7	0	0
CCOC(=O)N1CCN(c2ccc(C(=O)CC)cc2F)CC1	-2	-1	0	-1	0
O=C(c1ccc(F)cc1)C(CN1CCOCC1)c1ccccc1 (configuration not stated)	28	1	-13	32*	-1
CCOc1cccc2sc(Nc3nc4ccc(NC(C)=O)cc4s3)nc12	nt	-5	nt	6	8.1*
Cc1nn(Cc2ccccc2)c2sc(C(=O)N3CCN(Cc4ccc5c(c4)OCO5)CC3)cc12	-3	-1	-3	-11	-1
Cc1ccc(-c2cc(-c3ccc(Cl)cc3)c(C#N)c(N)n2)o1	-28	4	19*	-5	13*
Cc1ccc(OCc2nnc(SCC(=O)NCc3ccco3)n2C)cc1	-11	nt	-4	-4	-1
Cc1nn(-c2cccc(Cl)c2)c(Cl)c1/C=N/NC(=O)c1cccs1	nt	-4	nt	-3	5.0*
Cc1ccccc1C(=O)NNC(=O)CSc1nnc(C)n1-c1ccccc1	nt	-11	nt	4	0
N=c1c(C(=O)NCc2ccc(F)cc2)cc2c(=O)n3ccccc3nc2n1Cc1cccnc1	-27	2	21*	-9	6
CCC(C)NC(=S)NNC(=O)c1ccc(C(C)(C)C)cc1 (configuration not stated)	2	nt	-3	6	-2
CCn1c(CNc2ccc(F)cc2)nnc1SCC(=O)Nc1ccc(OC)cc1OC	17	-1	-4	3	0
O=C(Nc1ccccn1)Nc1cccs1	15	0	133*	2	0
C=CCNC(=O)c1ccccc1NC(=O)c1ccc(Cl)c(S(=O)(=O)Nc2ccccc2)c1	-10	-2	-5	-10	-2
CCc1c(C)sc2nc(C(C)C)nc(SCC(=O)N3CCc4ccccc4C3)c12	18	0	-6	1	-1
COc1ccccc1NS(=O)(=O)c1cc([N+](=O)[O-])ccc1N/N=C/c1c[nH]c2ccccc12	62*	0	-15	6	-3
Cc1cc(C)n2cc(CSc3nnnn3-c3ccccc3)nc2n1	-22	0	-7	-3	-1
Cc1ccc(S(=O)(=O)c2c(N)n(/N=C/c3ccco3)c3nc4ccccc4nc23)cc1	-9	0	-5	-10	-1
CCCCNC(=O)COC(=O)c1cc(C)nc2ccccc12	-2	-1	-3	-7	-1
CCOC(=O)N1CCN(C(=O)c2ccccc2NC(=O)c2ccc(F)cc2)CC1	nt	-5	nt	-16	1
O=C(NCc1cccnc1)Nc1cccc(NC(=O)NCc2cccnc2)c1	nt	90*	nt	9	-1
SMILES	S1P2 blocker	Phagocytosis inh	S1P2 ag	GALR2 antag	GALR2 ag
CCCC(=O)N1CCN(c2ccc(NC(=O)c3cc4ccccc4o3)cc2Cl)CC1	76*	1	-6	8	-3
O=C(Nc1ccccc1)c1sc2cc(C(F)(F)F)cnc2c1-c1cccs1	46*	nt	-6	3	-1
CCN(CC)c1ccc(-c2nn3c(-c4ccccc4OC)nnc3s2)cc1	3	4	4	11	6.8*
N#CC1=C(N)OC2=C(CCc3ccccc32)C1c1ccccc1 (configuration not stated)	nt	15	nt	-1	5.0*
O=[N+]([O-])c1ccc(N2CCN(c3ccc(Cl)nn3)CC2)cc1NC1CC1	6	nt	-4	4	-2
Cc1ccc2nc(-c3ccc(SCC(=O)Nc4nnc(C)s4)nc3)[nH]c2c1	nt	-10	nt	13	5.3*
COc1cccc(C2C3=C(CCCC3=O)Nc3nc(-c4cc(OC)c(OC)c(OC)c4)nn32)c1 (configuration not stated)	-26	0	17*	2	1
CCCCOc1ccccc1C1C(C(=O)OC)=C(C)N(C)C(C)=C1C(=O)OC	-20	nt	-1	-1	-2
Cc1ccc2cc(C(c3nnnn3CC3CCCO3)N3CCc4ccccc4C3)c(=O)[nH]c2c1 (configuration not stated)	-13	nt	-3	4	-2
O=C1C2C3C=CC(O3)C2C(=O)N1CC(O)c1ccccc1 (configuration not stated)	-21	-2	-2	-4	-3
NC(=O)c1nn(-c2ccccc2)nc1NC(=O)Cn1nnc(-c2ccccc2)n1	nt	-4	nt	-2	5.2*
O=C(O)C1C2CCC(O2)C1C(=O)Nc1ccc(O)cc1 (configuration not stated)	nt	3	nt	1	-1
CCOC(=O)Nc1ccc2c(c1)N(C(=O)CN1CCN(C)CC1)c1ccccc1S2	-5	-1	2	1	-1
COc1ccc(NC(=O)CSc2nc(N)c(C#N)cc2C#N)cc1	-1	-1	-1	-4	0
COc1cccc(C2CC(=O)Nc3cc(OC)c(OC)c(OC)c32)c1OC (configuration not stated)	3	44*[artifact]	-7	-15	-2
Nc1nc2c3ccccc3nc(C3CC3)n2n1	-67	-1	24*	-10	1
Cc1cc(C)cc(-n2nnnc2SCC(=O)Nc2nc(-c3ccc(F)cc3)cs2)c1	5	nt	-1	4	-2
CCC(=O)N1CCN(c2ccc(NC(=O)c3cc4ccccc4o3)cc2Cl)CC1	51*	-1	-1	6	-1
N#CC1=C(N)N(c2ncn[nH]2)C2=C(C(=O)CCC2)C1c1ccc(F)cc1 (configuration not stated)	nt	-4	nt	1	-1
CC(=O)NCCn1c(SCc2cc(=O)n3cc(Cl)ccc3n2)nc2ccccc2c1=O	-37	-1	22*	3	-2
N=c1c(C(=O)NCc2ccc(F)cc2)cc2c(=O)n3ccccc3nc2n1CCCN1CCOCC1	nt	0	nt	-17	9.7*
Nc1nc(SCc2ccc([N+](=O)[O-])cc2)nc2nc3c(cc12)CCCC3	nt	-6	nt	-4	5.1*
Cc1cc(C)c(NC(=O)/C(=C/c2ccccc2)c2ccccc2)c(C)c1	nt	nt	nt	-1	-2
CCOC(=O)c1sc(Nc2nc3c(OC)cccc3s2)nc1C	nt	5	nt	-3	46*
O=C1c2cccc3c(N4CCCCC4)ccc(c23)C(=O)N1c1ccc(Cl)cn1	51*	nt	-6	9	-1
CCOC(=O)c1sc2c(c1C)C(c1cccs1)C1=C(CCCC1=O)N2 (configuration not stated)	-46	1	31*	-8	9.2*

Assay outcomes: PubChem BioAssay, several laboratories
